Experimental findings from PubChem BioAssay AID1961 (Sanford-Burnham Center for Chemical Genomics, 2009) are described below.

The nature of test [1]: selective activators of receptor GPR55 – imaging, U2OS cells, beta-arrestin-GFP redistribution, primary screen (AID 1961).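 For activation: plate controls were DMSO negative control for no effect and LPI positive control for full effect.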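 Note: U2OS osteosarcoma cells stably expressing GPR55 and beta-arrestin-GFP.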 The note with it: measured here: cytotoxicity, cells analyzed, at 10 µM.
Test [2] deals with G-protein coupled receptor 55 (Homo sapiens) (UniProt Q9Y2T6). Described as above. The note with it: at 10 µM, stronger effect = higher value.

About 140 (0.048%) of roughly 290,000 compounds were called active.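 Rule for the calls: active = activation above 40% with more than 50 cells counted in the well; inconclusive = wells holding fewer than 50 cells, flagged as toxic or sparse; inactive = the rest.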 Only a selection was taken, and actives are over-represented in it overall.

Sequence of G-protein coupled receptor 55 (Homo sapiens) (Q9Y2T6 whole entry, looked up): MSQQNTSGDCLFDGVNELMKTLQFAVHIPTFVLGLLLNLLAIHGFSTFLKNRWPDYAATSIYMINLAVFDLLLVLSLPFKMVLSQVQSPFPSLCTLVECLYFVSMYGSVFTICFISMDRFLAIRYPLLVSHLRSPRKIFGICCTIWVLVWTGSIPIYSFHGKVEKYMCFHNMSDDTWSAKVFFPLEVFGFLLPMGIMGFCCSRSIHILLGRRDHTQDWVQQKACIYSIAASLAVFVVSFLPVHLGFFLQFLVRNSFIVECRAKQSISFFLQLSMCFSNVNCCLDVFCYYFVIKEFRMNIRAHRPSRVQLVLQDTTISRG

As for `COc1ccc(S(=O)(=O)NCCSC(C)(C)C)cc1Cl`, in test [1], the cell count is 346 cells. In addition, the activation in test [2] is -0.1% (inactive).
In turn, `CC(C)c1ccc(/C=C/C(=O)NC2=NCCS2)cc1` yielded a cell count in test [1] of 384 cells. In test [2], the activation was 0% (inactive).
In test [1], `O=C(Nc1ccc2c(c1)C(=O)OC2)c1ccc(F)cc1F` registered a cell count of 353 cells. Besides, the activation in test [2] is -0.2% (inactive).
The like results for `CCCc1nnc2n1N=C(c1ccc(C)cc1)CS2` were, in that order, 336 cells and -0.1% (inactive).
Molecule `COc1ccc(C(=O)NCC(=O)N/N=C/c2cccnc2)cc1OC` yielded a cell count in test [1] of 322 cells. In addition, in test [2], the activation was -0.2% (inactive).
The like results for `COC(=O)c1cc(OC)c(OC)cc1NC(=O)CC1CCCCC1` were, in that order, 320 cells and -0.2% (inactive).
The like results for `Cn1c(=O)c(=O)n(C)c2cc(S(=O)(=O)N3CCN(c4ccccc4F)CC3)ccc21` were, in that order, 328 cells and -0.1% (inactive).
The like results for `CC(C)(C)NC(=O)CSc1nc(N)c(NC(=O)c2ccccc2F)c(=O)[nH]1` were, in that order, 255 cells and 0% (inactive).
For `CCC(=O)Nc1ccc(OC)cc1OC`, the cell count in test [1] amounted to 375 cells. In addition, the activation in test [2] is -0.2% (inactive).
Take `Cc1ccc(C(=O)N2CCN(c3ccccn3)CC2)cc1C`: the cell count in test [1] was found to be 396 cells. Also, the activation in test [2] is -0.1% (inactive).
Turning to `COc1ccc(CNC(=O)CN(C(=O)c2csnn2)c2ccccc2F)cc1`, in test [1], the cell count was 338 cells. In test [2], the activation is -0.1% (inactive).
The like results for `COc1cccc(-c2nnc3n2N=C(c2cc(OC)ccc2OC)CS3)c1` were, in that order, 449 cells and -0.1% (inactive).
With `O=C(O)c1ccc[nH]c1=S`, the cell count in test [1] came out at 381 cells. In addition, in test [2], the activation was 0% (inactive).
For the molecule `O=C(NOC(=O)c1cc(Br)ccc1Cl)c1cccs1`, the cell count in test [1] stood at 347 cells. For the same molecule, in test [2], the activation was -0.1% (inactive).
The like results for `Cc1nnnn1/C(=C\c1ccccc1)C(=O)OCC(=O)N1CC2(C)CC1CC(C)(C)C2` (stereo not given) were, in that order, 330 cells and 74.3% (active).
Taken in the same sequence, the figures for `O=C(CSc1nnc(CNc2ccc(F)cc2)n1CC1CCCO1)N1CCOCC1` (stereo not given) were 336 cells and 0.2% (inactive).
The like results for `FC(F)(F)c1cc(C(F)(F)F)c2ccc(N/N=C/c3ccccc3)nc2n1` were, in that order, 408 cells and -0.3% (inactive).
As for `S=C(NCCc1ccccc1)N1CCN(C2CCCCC2)CC1`, the cell count in test [1] is 462 cells. The activation in test [2] was -0.1% (inactive).
Turning to `CCCCCCCCCCOC(=O)Cn1c(COc2ccccc2C)[n+](C)c2ccccc21`, the cell count in test [1] was 386 cells. Further, in test [2], the activation was 17.1% (inactive).
The like results for `CC(=O)Nc1cccc(/C(C)=N/NC(=O)c2cccs2)c1` were, in that order, 330 cells and -0.4% (inactive).
The like results for `COc1cc2c3nnc(-c4ccc(F)cc4)c-3cn(Cc3ccccc3F)c2cc1OC` were, in that order, 274 cells and 76.7% (active).
The like results for `Cn1c(=O)c(C(=O)COC(=O)c2cc(-c3ccco3)nc3ccccc23)c(N)n(Cc2ccccc2)c1=O` were, in that order, 365 cells and 8.3% (inactive).
`CNc1nc(-c2ccc(Cl)cc2)cs1` gave a cell count in test [1] of 302 cells. In test [2], the activation was -1% (inactive).
In the case of `Cc1ccc2oc(=O)cc(CN3CCN(Cc4ccccc4)CC3)c2c1`, the cell count in test [1] turned out to be 335 cells. Moreover, in test [2], the activation is 0% (inactive).
The like results for `CC(C)OCC(O)Cn1c(N2CCCC2)nc2c1c(=O)[nH]c(=O)n2C` (stereo not given) were, in that order, 350 cells and -0.2% (inactive).
In test [1], `O=C(O)c1cccc(CSc2nnc(-c3ccc(Cl)cc3)o2)c1` displayed a cell count of 424 cells. Further, the activation in test [2] is 0.2% (inactive).
Taken in the same sequence, the figures for `O=C(O)c1cccc(CSc2ncn[nH]2)c1` were 346 cells and 0.4% (inactive).
The like results for `COc1cc(/C=C/C(=O)Oc2coc(CSc3ncccn3)cc2=O)cc(OC)c1OC` were, in that order, 281 cells and -0.2% (inactive).
Taken in the same sequence, the figures for `CCOCCCNc1nc2c(C)cccn2c(=O)c1/C=C1\SC(=S)N(C(C)CC)C1=O` (stereo not given) were 390 cells and 69.7% (active).
With `Cc1ccc(CNC(=O)CCS(=O)(=O)c2ccc3c(c2)NC(=O)CO3)cc1`, the cell count in test [1] stood at 376 cells. Besides, the activation in test [2] was -0.2% (inactive).
Taken in the same sequence, the figures for `O=C(Cc1ccccc1)Nc1ccc(NC(=O)c2ccco2)cc1` were 367 cells and 0.2% (inactive).
`CCOC(=O)c1[nH]c2ccc(C(=O)OC)cc2c1C(=O)OCC` displayed a cell count in test [1] of 400 cells. Besides, the activation in test [2] was -0.3% (inactive).
In turn, `COCc1cc(C)nc(N)c1C#N` had a cell count in test [1] of 359 cells. The activation in test [2] was 0.1% (inactive).
Taken in the same sequence, the figures for `CC(=O)NC1(C(F)(F)F)C(=O)N(Cc2ccccc2)C2=C1C(=O)CC(C)(C)C2` (stereo not given) were 419 cells and 0.2% (inactive).
Taken in the same sequence, the figures for `CCCCCCCCCCOC(=O)Cn1c(COc2cccc(C)c2)[n+](C)c2ccccc21` were 401 cells and 31.3% (inactive).
Take `COc1cc(/C=C/c2cc(OC(C)=O)c3ccccc3n2)c(OC(C)=O)c([N+](=O)[O-])c1`: the cell count in test [1] came to 366 cells. In addition, the activation in test [2] is 0.2% (inactive).
Taken in the same sequence, the figures for `Cc1c(Cl)c(=O)oc2cc(OCC(=O)NCc3cccs3)ccc12` were 357 cells and 0% (inactive).
In the case of `N#Cc1ccccc1NC(=O)CC1CCCCC1`, the cell count in test [1] was 377 cells. Moreover, the activation in test [2] was -0.1% (inactive).
The like results for `O=c1cnnc(SCc2ccc([N+](=O)[O-])cc2)[nH]1` were, in that order, 243 cells and 0.2% (inactive).
The like results for `CCOc1ccc(/C=N/NC(=O)C(C)N(c2ccc(OC)cc2)S(C)(=O)=O)cc1OCC` (stereo not given) were, in that order, 265 cells and 0.6% (inactive).
